In all, about 390,000 compounds went through this assay and about 17,000 (4.4%) were called active. Roughly 8% stayed inconclusive and do not appear here. The call rests on the fitted dose curve; in most records, active means well fitted inhibition curve with a large enough effect; inconclusive means small, poorly fitted or top-dose-only effect; inactive means no such curve, though single readings can be large or run the other way. The list comes from a sample in which actives are over-represented; it also holds similar structures and randomly drawn compounds. Entries that show only a call come without a potency.
What follows are molecules tested against Lysine-specific demethylase 4A (Homo sapiens) (UniProt O75164) (assay: qHTS Assay for Inhibitors of JMJD2A-Tudor Domain). Conditions: AlphaScreen JMJD2A-Tudor / H3K4me3 peptide binding; series mostly up to 114 µM.
Chain of Lysine-specific demethylase 4A (Homo sapiens) (O75164 whole entry, looked up, the tested form may be a part): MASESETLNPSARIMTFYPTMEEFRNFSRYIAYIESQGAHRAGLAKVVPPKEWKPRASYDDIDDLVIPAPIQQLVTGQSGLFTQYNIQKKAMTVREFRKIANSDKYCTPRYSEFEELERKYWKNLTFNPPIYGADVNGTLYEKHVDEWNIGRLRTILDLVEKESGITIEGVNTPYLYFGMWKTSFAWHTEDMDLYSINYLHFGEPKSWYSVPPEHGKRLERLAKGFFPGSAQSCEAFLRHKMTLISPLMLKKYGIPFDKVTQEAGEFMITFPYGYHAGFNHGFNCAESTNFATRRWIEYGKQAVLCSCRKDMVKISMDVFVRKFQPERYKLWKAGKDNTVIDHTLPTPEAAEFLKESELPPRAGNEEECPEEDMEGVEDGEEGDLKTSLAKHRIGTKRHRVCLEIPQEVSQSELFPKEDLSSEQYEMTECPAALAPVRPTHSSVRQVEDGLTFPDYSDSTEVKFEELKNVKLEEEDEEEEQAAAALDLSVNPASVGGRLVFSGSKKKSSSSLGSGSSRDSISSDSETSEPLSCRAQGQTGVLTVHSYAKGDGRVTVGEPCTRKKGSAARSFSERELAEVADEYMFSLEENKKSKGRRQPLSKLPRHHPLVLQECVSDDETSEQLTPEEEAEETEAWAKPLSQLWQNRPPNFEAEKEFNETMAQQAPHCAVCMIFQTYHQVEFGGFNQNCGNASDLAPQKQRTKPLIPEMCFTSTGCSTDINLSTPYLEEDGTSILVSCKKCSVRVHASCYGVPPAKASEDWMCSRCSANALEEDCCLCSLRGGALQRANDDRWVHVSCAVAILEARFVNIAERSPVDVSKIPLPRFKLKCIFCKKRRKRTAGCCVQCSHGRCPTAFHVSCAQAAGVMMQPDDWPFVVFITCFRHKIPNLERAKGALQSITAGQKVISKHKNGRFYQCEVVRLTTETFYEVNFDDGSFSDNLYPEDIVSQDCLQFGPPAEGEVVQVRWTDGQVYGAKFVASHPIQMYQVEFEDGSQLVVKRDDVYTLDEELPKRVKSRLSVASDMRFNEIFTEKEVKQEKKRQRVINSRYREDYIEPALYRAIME
Description: JMJD2A is a jumonji-domain-containing lysine demethylase that uses Fe(II) together with 2-OG to effect oxidative demethylation of histones. Methylation is one of many […] modification that affect epigenetic transcription. […] It is proposed that the functions of JmjD2A binding to the histones, is to maintain marks after they are installed and to spread the modifications by […], establishing a self-propagating cycle for rapid methylation over a large area of chromatin. […] Thus, small molecule targeting of the JMJD2A-tudor domain interaction with its target methylhistone mark is expected to enable sophisticated experiments probing the fine regulatory pathways leading to selective demethylation of a given methyllysine locus based on the methylation state of adjacent histone marks. A quantitative high throughput AlphaScreen has been developed to identify small molecule inhibitors based on a protocol published by NCGC and SGC [4].
Although AlphaScreen has significant advantages with its utility in a variety of epigenetic target assays, the primary screening data provided in this deposition should be used with caution due to the prevalence of screening artifacts. The top compound concentration tested was high (>100uM) in this assay, which increases number of actives and potential artifacts. An AlphaScreen counterscreen is highly recommended to be run against any putative actives to eliminate non-specific artifacts. Alternatively, one can use other AlphaScreen assays in PubChem to filter out promiscuous hits.
[1] Lee, J. et al. Distinct binding modes specify the recognition of methylated histone H3K4 and H4K20 by JMJD2A-tudor. Nat Struct Mol Biol. 15(1); 109-11. 2008. PMID: 18084306
[2] Yasgar, et al. Compound Management for Quantitative High-Throughput Screening. JALA. 2008 Apr;13(2):79-89. PMID: 18496600
[3] Inglese, et al. Quantitative high-throughput screening: a titration-based approach that efficiently identifies biological activities in large chemical libraries. Proc Natl Acad Sci. 1;103(31):11473-8. 2006. PMID: 16864780
[4] Quinn et al. A homogeneous method for investigation of methyl-dependent protein-protein interactions in epigenetics. Nucleic Acids Res., 38(2):e11. 2010. PMID: […]
[5] Baell,Holloway. New substructure filters for removal of pan assay interference compounds (PAINS) from screening libraries and for their exclusion in bioassays. J Med Chem. 53(7):2719-40. 2010. PMID: 20131845
NIH Molecular Libraries Probe Production Network [MLPCN]
NIH Chemical Genomics Center [NCGC]
Structural Genomics Consortium (SGC)
To each well of a 1,536w plate, 2ul of JMJD2A-Tudor (final 100nM) and 1ul biotinylated histone peptide methylated at Lys4 [b-H3(1-18)K4me3] (final 50nM) were added in 1x PBS buffer, pH 7.4, containing 0.01% Tween-20, using a nanoliter dispenser. Formation of a protein-peptide complex proceeded at room temperature for 30 min. A Kalypsys pin-tool transferred 23nl of library compound solution in DMSO to each well. Following a 30 min incubation of the protein-peptide complex with compounds at room temperature, a mixture of 40 µg/mL each streptavidin-coated donor and nickel chelate acceptor AlphaScreen beads (final 10 µg/mL) was added in a 1ul dispense for a final volume of 4ul, followed by a brief centrifugation (1000 rpm, 1 min). Plates were incubated protected from the light for 20 min at room temperature. Microplates were then read on an EnVision multilabel plate reader using the 1,536 plate HTS AlphaScreen aperture (excitation time 80 ms, measurement time 240 ms).
For O=C1NC(=O)N(c2ccc(F)cc2)C(=O)/C1=C/c1ccc2c(c1)CCCN2Cc1ccccc1, the Potency was “inactive”. CC(C)N(CC#CCC1(O)c2ccccc2-c2ccccc21)C(C)C was tested, and the Potency was “inactive”. For O=C1NC(=O)C(CCOc2ccccc2)(CCc2ccccc2)C(=O)N1, the Potency was “inactive”. With CCC(C)(O)C(=O)OC1C(=O)OC2CC3C(C)=CC(=O)C(O)C3(C)C3C4(O)OCC23C1C(C)C4O (configuration not stated) the Potency was “inactive”. With COc1ccc(CNCCc2c[nH]c3ccccc23)cc1OC the Potency was 79.4 µM (active). With CCC/C(=N\O)c1c[nH]c2ccccc12 the Potency was “inactive”. For O=C(Cc1ccccc1)N1CCN(C2CCCCCC2)CC1, the Potency was 79.4 µM (active). In the case of COc1ccccc1OC(=O)c1ccc(C)c(S(=O)(=O)N2CCOCC2)c1, the Potency is reported as “inactive”. CCC(=O)OC(Cc1ccccc1)(c1ccccc1)C(C)CN(C)C (configuration not stated) was tested, and the Potency was “inactive”. For CCOP(=O)(OCC)C(NC(=O)c1ccc(C)cc1)C(Cl)(Cl)Cl (configuration not stated), the Potency was “inactive”. In the case of CN(C)c1ccc(/C=C2\CC3C4CC=C5CC(O)CCC5(C)C4CCC3(C)C2=O)cc1 (configuration not stated), the Potency is reported as “inactive”. Cc1cc(=O)oc2c(C)c(OCC(=O)N3CCN(Cc4ccc5c(c4)OCO5)CC3)ccc12 was tested, and the Potency was “inactive”. With CCN1CCN(C(=O)Cc2coc3cc(C)cc(C)c23)CC1 the Potency was “inactive”. In the case of Cc1cc(/C=C2/C(=O)NC(=O)N(Cc3ccco3)C2=O)c(C)n1-c1ccc(C(=O)O)cc1, the Potency is reported as “inactive”. In the case of Nc1ccc(C(=O)N/N=C2/CN3CCC2CC3)cc1, the Potency is reported as 89.1 µM (active). In the case of O=C(N/N=C/c1c(O)n(C2CC2)c(=S)[nH]c1=O)c1ccccc1Cl, the Potency is reported as 89.1 µM (active). In the case of CC=C(C)C(=O)OC1CCN2CC=C(COC(=O)C(O)(C(C)OC)C(C)(C)O)C12 (configuration not stated), the Potency is reported as “inactive”. For CCN1CCN(Cc2cc(OC)c3c(c2)OCO3)CC1, the Potency was “inactive”. With CN(C)CC1Oc2ccccc2OC1(O)c1ccccc1 (configuration not stated) the Potency was “inactive”. In the case of CCc1nnc(NS(=O)(=O)c2ccc(N=Cc3c(O)n(-c4ccccc4)c(=O)[nH]c3=O)cc2)s1, the Potency is reported as “inactive”. With COc1ccccc1CN1CCN(C(=O)Cc2ccccc2)CC1 the Potency was 2.51 µM (active). CCC1(CC(C)c2ccccc2)C(=O)NC(=O)NC1=O (configuration not stated) was tested, and the Potency was “inactive”. With O=C1NC(=O)N(Cc2ccco2)C(=O)/C1=C\c1ccc(-c2ccc(F)cc2)o1 the Potency was “inactive”. In the case of CC1CNCCN1c1ccc(Cl)cc1 (configuration not stated), the Potency is reported as “inactive”. With Cc1ccccc1NC(=O)COC(=O)c1cc(C)n(C2CC2)c1C the Potency was “inactive”. In the case of COc1ccc(-n2c(O)c(C(C)=Nc3ccc4c(c3)CCC4)c(=O)[nH]c2=O)cc1, the Potency is reported as “inactive”. Cn1cc(/C=C/c2nc3ccccc3c(=O)n2-c2ccccc2)c2ccccc21 was tested, and the Potency was “inactive”. For O=C1NC(=O)N(Cc2ccco2)C(=O)/C1=C\c1cccn1CCOc1ccccc1, the Potency was “inactive”. In the case of CC(CC(C#N)(c1ccccc1)c1ccccc1)N1CCCCC1 (configuration not stated), the Potency is reported as “inactive”. With COc1ccc(N2C(=O)/C(=C/c3ccco3)C(=O)NC2=S)cc1 the Potency was 10 µM (active). With Cc1ccc(Oc2cnn(-c3ccccc3)c(=O)c2Br)cc1 the Potency was “inactive”. For COCc1cc(OC(=O)N(C)C)nc(-c2ccc(C)c(Cl)c2)n1, the Potency was “inactive”. In the case of Cc1ccc(CN2CCCC(C(=O)c3ccc4c(c3)OCO4)C2)cc1C (configuration not stated), the activity change, negative = inhibition is reported as -17.6% [at 11.4 µM] (inactive). With COc1cccc(N2C(=O)NC(=O)/C(=C\c3cn(C)c4ccccc34)C2=O)c1 the Potency was “inactive”. CC12CCC3C(CCC4CC(=O)CCC43C)C1CC(=NO)C2=O (configuration not stated) was tested, and the Potency was “inactive”. COC(=O)C1=C(c2ccc(Cl)c(C(F)(F)F)c2)C[C@@H]2CC[C@H]1N2C(=O)NC(C)C was tested, and the Potency was “inactive”. In the case of O=C(Cn1c(=O)n(CC2CS2)c2ccccc21)N1CCCCC1 (configuration not stated), the Potency is reported as “inactive”. In the case of CC[N+](CC)(CC)CCCCCCCCCC[N+](CC)(CC)CC, the Potency is reported as “inactive”. Cc1nc2ccccn2c1P(=S)(N1CCCCC1)N1CCCCC1 was tested, and the Potency was “inactive”. O=C(Cc1ccccc1[N+](=O)[O-])N1CCN(Cc2ccc3c(c2)OCO3)CC1 was tested, and the Potency was “inactive”. With CCOC(=O)CC(SP1(=S)OCC2(CCCCO2)C(C2CCCCO2)O1)C(=O)OCC (configuration not stated) the Potency was “inactive”. CCc1cccc2c(C#N)cn(CC(=O)N3CCOCC3)c12 was tested, and the Potency was “inactive”. With O=C(COC(=O)c1ccccc1)Nc1ccccc1Sc1ccccc1 the Potency was “inactive”. In the case of CCN(CC)CCOC(=O)c1cc2cc(COC)ccc2o1, the Potency is reported as 56.2 µM (active). CNC(=O)O/N=C(\N)Cc1csc2ccc(Cl)cc12 was tested, and the Potency was “inactive”. With Cc1ccc(N(C)C(=O)Oc2cccc3ccc(C)nc23)cc1 the Potency was “inactive”. For CN(C)C(=O)Oc1cc(OC(=O)N(C)C)cc(C(O)CNC(C)(C)C)c1 (configuration not stated), the Potency was “inactive”. With C[C@]12CCC3C(CC[C@H]4[C@H](O)[C@H](O)CC[C@]34C)C1CC[C@@H]2O (some centres not stated) the Potency was “inactive”. In the case of COC1=C[C@@H]2[C@@H]3Cc4ccc(OC)c(O)c4[C@]2(CCN3C)CC1=O, the Potency is reported as “inactive”. CSc1ccc(C(=O)C2CCCN(Cc3ccn[nH]3)C2)cc1 (configuration not stated) was tested, and the Potency was “inactive”. With C=CC12CN(C)[C@@H]3C4CO[C@H](C[C@H]41)[C@]1(C(=O)Nc4ccccc41)[C@@H]32 (some centres not stated) the Potency was “inactive”. c1ccc(C(CN2CCCCC2)c2ccccc2)cc1 was tested, and the Potency was “inactive”. With COC(=O)C1=C(c2ccc(F)cc2F)C[C@@H]2CC[C@H]1N2C(=O)NC1CC1 the Potency was “inactive”. In the case of Clc1cccc(Cl)c1Cl, the Potency is reported as “inactive”. In the case of O=C(Cc1ccc(Cl)cc1)NCCN1CCN(C(=O)Cc2ccc(Cl)cc2)CC1, the Potency is reported as “inactive”. For C[C@]12CCCCC1=CC(=O)C1C2CC[C@@]2(C)C1C[C@@H](F)[C@@H]2O (some centres not stated), the Potency was “inactive”. With CCOC(=O)C1(c2ccccc2)CCN(CC(O)c2ccc(NC(C)=O)cc2)CC1 (configuration not stated) the Potency was “inactive”. In the case of c1cc2c(cc1CCNC1CCCCCC1)OCO2, the Potency is reported as 3.16 µM (active). CN1CCN(C(=S)SCC(=O)Nc2ccc(Cl)cc2C(=O)c2ccccc2)CC1 was tested, and the Potency was 44.7 µM (active). With COc1ccc(N=Cc2c(O)n(C)c(=O)[nH]c2=O)cc1 the Potency was “inactive”. In the case of O=c1[nH]c(=O)n(-c2ccc(F)cc2)c(O)c1C=NCCN1CCCCC1, the Potency is reported as “inactive”. With CCCCC(=O)N/N=C/c1c(O)n(-c2ccccc2)c(=O)[nH]c1=O the Potency was 79.4 µM (active). In the case of CCOP(=S)(OCC)SCOC(=O)NCC(=O)OC, the Potency is reported as “inactive”. CO[C@H]1[C@@H](O)[C@@H](C)O[C@H](O[C@H]2[C@H](Oc3cccc4c(O)c5c(=O)oc6ccc(C)c7c(=O)oc(c34)c5c67)O[C@H](C)[C@H](O)[C@@H]2O)[C@@H]1O was tested, and the Potency was “inactive”. COc1cc([C@@H]2c3cc4c(cc3[C@H](OC(C)=O)[C@H]3COC(=O)[C@H]23)OCO4)cc(OC)c1OC was tested, and the Potency was “inactive”. With Fc1ccc(N2CCN(Cc3ccc4c(c3)OCO4)CC2)cc1 the Potency was 3.55 µM (active). With CN(C)/C=C(\C=[N+](C)C)c1[nH]ncc1[N+](=O)[O-] the Potency was “inactive”.
Further: nearly all actives have a fitted effect of over 50% in size.
Potency means the concentration at half of the fitted maximal effect.
